Data from PubChem BioAssay (Tox21).
“And” between values parts separate entries of the source, which are not always exact repeats. Equal values may be shown once. Some compounds were tested as several samples or in several runs, with calls that do not always agree. The source made the active and inactive calls. Where a call stands in place of a potency, no number is given. Unless noted, calls follow the shape of the dose curve; as a rule, active = well fitted curve in the direction sought with a large enough effect in the repeat runs; inconclusive = weak or mixed curves; inactive = no such curve, though single readings can be large; an effect the other way counts as inactive or inconclusive.

Experiments:
[1] = qHTS assay for identifying genotoxic compounds that show differential cytotoxicity against isogenic chicken DT40 cell lines with known DNA damage response pathways - wild type cell line (AID 743012); also: nearly all actives have a fitted effect of over 60% in size; also: potency is read from the fitted curve at half-maximal effect
Method in brief: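 CellTiter-Glo luminescence readout of viability in wild type DT40 cells after 40 h compound exposure at 37 C/5% CO2; 300 cells/well; reagent incubated 30 min at room temperature before reading.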

[2] = qHTS assay for identifying genotoxic compounds that show differential cytotoxicity against isogenic chicken DT40 cell lines with known DNA damage response pathways - Rev3 mutant cell line (AID 743014); also: nearly all actives have a fitted effect of over 55% in size; also: potency is read from the fitted curve at half-maximal effect
[3] = qHTS assay for identifying genotoxic compounds that show differential cytotoxicity against isogenic chicken DT40 cell lines with known DNA damage response pathways - Rad54/Ku70 mutant cell line (AID 743015); also: nearly all actives have a fitted effect of over 60% in size
[4] = qHTS assay to identify small molecule antagonists of the androgen receptor (AR) signaling pathway - cell viability counter screen (AID 743033; also: nearly all actives have a fitted effect of over 45% in size; also: potency is read from the fitted curve at half-maximal effect)
[5] = qHTS assay to identify small molecule antagonists of the androgen receptor (AR) signaling pathway using the MDA cell line - cell viability counter screen (AID 743041; also: nearly all actives have a fitted effect of over 45% in size)
Method in brief: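 Using the breast carcinoma line MDA-kb2 AR-luc, test chemicals were co-incubated with R1881 for 16 h; CellTiter-Fluor reagent, added at 15.5 h, provided a fluorescence measure of live cells.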

[6] = qHTS assay to identify small molecule antagonists of the thyroid receptor (TR) signaling pathway - cell viability counter screen (AID 743064); also: nearly all actives have a fitted effect of over 50% in size; also: potency is read from the fitted curve at half-maximal effect
Method in brief: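 In-well cytotoxicity read by CellTiter-Fluor (30 min, 37 C) following 23.5 h exposure of GH3 cells bearing a TRE-luciferase sensor. Compounds were added alongside 1 nM (final) T3 to drive TR transactivation.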

[7] = qHTS assay to identify small molecule antagonists of the thyroid receptor (TR) signaling pathway (AID 743065); also: nearly all actives have a fitted effect of over 55% in size; also: potency is read from the fitted curve at half-maximal effect
Method in brief: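 Antagonism measured as loss of luciferase signal in GH3 cells stably carrying a TRE-luciferase reporter, co-treated with compound and T3 (1 nM final) for 23.5 h at 37 C. Viability was read in the same well by CellTiter-Fluor.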

[8] = system: thyroid hormone receptor (rat, GH3 cells); assay: qHTS assay to identify small molecule agonists of the thyroid receptor (TR) signaling pathway (AID 743066; calls by dose curve)
[9] = target: Estrogen receptor (Homo sapiens) (UniProt P03372); assay: qHTS assay to identify small molecule antagonists of the estrogen receptor alpha (ER-alpha) signaling pathway (AID 743069; active = well fitted curve in the direction sought with a large enough effect in the signal ratio in the repeat runs, not every such curve was filed as active; inconclusive = weak or mixed curves, or effect the other way; inactive = no such curve, though single readings can be large or run the other way; the % refers to the signal ratio; also: potency is read from the fitted curve at half-maximal effect)
Chain of Estrogen receptor (Homo sapiens) (P03372 whole entry, looked up): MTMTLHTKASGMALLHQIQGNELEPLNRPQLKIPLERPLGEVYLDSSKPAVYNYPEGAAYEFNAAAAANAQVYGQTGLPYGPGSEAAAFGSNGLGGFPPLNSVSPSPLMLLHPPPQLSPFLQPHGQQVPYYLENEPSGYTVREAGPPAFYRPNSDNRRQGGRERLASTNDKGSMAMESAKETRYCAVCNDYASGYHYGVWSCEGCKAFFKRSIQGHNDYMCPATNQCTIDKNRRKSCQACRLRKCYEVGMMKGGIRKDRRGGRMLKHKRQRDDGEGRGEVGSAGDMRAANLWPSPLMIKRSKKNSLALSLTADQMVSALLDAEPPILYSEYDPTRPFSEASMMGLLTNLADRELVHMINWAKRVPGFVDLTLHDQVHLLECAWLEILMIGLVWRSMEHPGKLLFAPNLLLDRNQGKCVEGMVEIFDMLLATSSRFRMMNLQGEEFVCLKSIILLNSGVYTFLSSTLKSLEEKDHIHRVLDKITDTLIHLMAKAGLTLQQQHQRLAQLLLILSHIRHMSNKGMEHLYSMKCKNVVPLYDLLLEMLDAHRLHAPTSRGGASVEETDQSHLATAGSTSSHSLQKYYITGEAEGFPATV
Method in brief: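 Fluorescence intensity from a beta-lactamase FRET substrate served as the read-out. Cells: HEK293 with stably integrated ER-alpha-UAS-bla reporter. Agonist 17beta-estradiol was co-added with compounds; incubation 18 hr at 37C, substrate 2 hr at room temperature.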

[10] = qHTS assay to identify small molecule antagonists of the estrogen receptor alpha (ER-alpha) signaling pathway - cell viability counter screen (AID 743074; calls by dose curve; also: nearly all actives have a fitted effect of over 45% in size)
[11] = target: Estrogen receptor (Homo sapiens) (UniProt P03372); assay: qHTS assay to identify small molecule agonists of the estrogen receptor alpha (ER-alpha) signaling pathway (AID 743075; calls by dose curve; also: potency is read from the fitted curve at half-maximal effect)
[12] = target: Estrogen receptor (Homo sapiens) (UniProt P03372); assay: qHTS assay to identify small molecule agonists of the estrogen receptor alpha (ER-alpha) signaling pathway using the BG1 cell line (AID 743079); also: nearly all actives have a fitted effect of over 20% in size; also: potency is read from the fitted curve at half-maximal effect
[13] = qHTS assay to identify small molecule antagonists of the estrogen receptor alpha (ER-alpha) signaling pathway using the BG1 cell line (AID 743080; calls by dose curve;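 also: BG1 cells stimulated with 17beta-estradiol alongside compound; nearly all actives have a fitted effect of over 25% in size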; also: potency is read from the fitted curve at half-maximal effect)
Method in brief: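 Endogenous full-length ER-alpha in BG1-Luc-4E2 cells drives a stably integrated 4×ERE luciferase gene; compounds were tested against 17beta-estradiol over 21.5 h, with luminescence and multiplexed viability fluorescence recorded.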

[14] = qHTS assay to identify small molecule antagonists of the estrogen receptor alpha (ER-alpha) signaling pathway using the BG1 cell line - cell viability counter screen (AID 743081);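 also: compound given together with 17beta-estradiol as the ER stimulus; nearly all actives have a fitted effect of over 45% in size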
[15] = target: Aromatase (Homo sapiens) (UniProt P11511); assay: qHTS assay to identify aromatase inhibitors (AID 743083); also: nearly all actives have a fitted effect of over 55% in size; also: potency is read from the fitted curve at half-maximal effect
Chain of Aromatase (Homo sapiens) (P11511 whole entry, looked up): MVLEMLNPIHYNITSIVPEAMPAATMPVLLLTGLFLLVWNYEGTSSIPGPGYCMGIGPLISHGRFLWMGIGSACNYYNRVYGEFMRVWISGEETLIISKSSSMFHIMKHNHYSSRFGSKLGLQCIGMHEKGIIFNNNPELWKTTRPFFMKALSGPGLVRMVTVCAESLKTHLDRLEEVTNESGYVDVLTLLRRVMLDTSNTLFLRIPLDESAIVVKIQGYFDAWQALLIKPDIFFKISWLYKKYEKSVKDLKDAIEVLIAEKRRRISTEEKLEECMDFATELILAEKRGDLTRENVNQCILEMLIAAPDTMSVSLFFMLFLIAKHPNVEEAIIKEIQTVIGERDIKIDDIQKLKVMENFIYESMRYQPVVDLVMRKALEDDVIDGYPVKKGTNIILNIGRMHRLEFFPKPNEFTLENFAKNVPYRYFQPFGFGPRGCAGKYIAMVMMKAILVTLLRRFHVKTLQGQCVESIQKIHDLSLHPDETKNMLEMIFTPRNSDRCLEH

[16] = target: Androgen receptor (Homo sapiens) (UniProt P10275); assay: qHTS assay to identify small molecule antagonists of the androgen receptor (AR) signaling pathway (AID 743035; active = well fitted inhibition curve with a large enough effect in the signal ratio in the repeat runs, not every such curve was filed as active; inconclusive = weak or mixed curves, or effect the other way; inactive = no such curve, though single readings can be large or run the other way; the % refers to the signal ratio; also: potency is read from the fitted curve at half-maximal effect)
Chain of Androgen receptor (Homo sapiens) (P10275 whole entry, looked up): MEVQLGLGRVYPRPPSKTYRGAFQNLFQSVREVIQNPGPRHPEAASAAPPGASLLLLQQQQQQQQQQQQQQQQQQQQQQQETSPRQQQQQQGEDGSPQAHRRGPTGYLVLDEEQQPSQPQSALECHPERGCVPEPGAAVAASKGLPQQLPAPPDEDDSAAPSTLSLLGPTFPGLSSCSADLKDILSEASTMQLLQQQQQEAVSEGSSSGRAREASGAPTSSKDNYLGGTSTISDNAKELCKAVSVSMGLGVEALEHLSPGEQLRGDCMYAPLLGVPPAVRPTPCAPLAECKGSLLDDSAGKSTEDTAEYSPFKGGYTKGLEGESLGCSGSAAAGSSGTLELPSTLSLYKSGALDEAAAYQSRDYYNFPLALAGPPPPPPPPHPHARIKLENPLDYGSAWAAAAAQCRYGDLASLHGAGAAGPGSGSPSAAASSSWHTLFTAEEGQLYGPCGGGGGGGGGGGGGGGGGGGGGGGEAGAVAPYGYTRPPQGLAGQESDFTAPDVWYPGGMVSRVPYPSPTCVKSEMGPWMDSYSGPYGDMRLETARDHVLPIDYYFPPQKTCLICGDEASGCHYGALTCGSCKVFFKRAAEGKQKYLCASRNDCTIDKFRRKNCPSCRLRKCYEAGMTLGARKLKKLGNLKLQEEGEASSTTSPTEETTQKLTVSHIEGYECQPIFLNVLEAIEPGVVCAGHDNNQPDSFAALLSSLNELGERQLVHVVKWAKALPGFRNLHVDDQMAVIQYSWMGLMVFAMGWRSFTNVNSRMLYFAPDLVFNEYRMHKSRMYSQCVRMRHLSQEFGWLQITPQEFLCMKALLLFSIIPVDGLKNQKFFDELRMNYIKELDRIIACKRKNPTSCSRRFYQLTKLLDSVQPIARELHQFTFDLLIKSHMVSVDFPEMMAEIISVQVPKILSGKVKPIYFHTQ
Method in brief: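 AR-bla HEK293 reporter cells; 4 h settle at 37C/5% CO2; compound + R1881 agonist, 16 h at 37C; LiveBLAzer B/G FRET substrate 2 h RT; fluorescence intensity read. qHTS format.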

[17] = qHTS assay to identify small molecule antagonists of the glucocorticoid receptor (GR) signaling pathway - cell viability counter screen (AID 720693); also: nearly all actives have a fitted effect of over 55% in size
[18] = target: Androgen receptor (Homo sapiens) (UniProt P10275); assay: qHTS assay to identify small molecule agonists of the androgen receptor (AR) signaling pathway (AID 743036; active = well fitted activation curve with a large enough effect in the signal ratio in the repeat runs, with a control signal flat, not every such curve was filed as active; inconclusive = weak or mixed curves, or effect the other way; inactive = no such curve, though single readings can be large or run the other way; the % refers to the signal ratio)
Method in brief: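 Activation was read as beta-lactamase FRET signal from LiveBLAzer B/G substrate, added for 2 h at room temperature. Before that, GeneBLAzer AR-UAS-bla GripTite (HEK293) cells had 16 h compound exposure at 37C.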

[19] = target: Androgen receptor (Homo sapiens) (UniProt P10275); assay: qHTS assay to identify small molecule agonists of the androgen receptor (AR) signaling pathway using the MDA cell line (AID 743040; also: nearly all actives have a fitted effect of over 20% in size); conditions: MDA-kb2 AR-luc cells, MMTV luciferase, 16 h; activity change: at 70.3 µM (top of the series), stronger effect = higher value
Method in brief: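 Stable MMTV-luciferase reporter in MDA-kb2 cells; note the promoter carries GR as well as AR response elements. 16 h compound treatment, 37C, 0% CO2; ONE-Glo luminescence endpoint.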

[20] = target: Androgen receptor (Homo sapiens) (UniProt P10275); assay: qHTS assay to identify small molecule antagonists of the androgen receptor (AR) signaling pathway using the MDA cell line (AID 743042)
Method in brief: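 Antagonist mode: compounds plus R1881 agonist added to MDA-kb2 AR-luc cells, incubated 16 h at 37C. Luciferase reporter luminescence quantified, with multiplexed CellTiter-Fluor readout for cell viability.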

Compound | Potency [1] | Potency [2] | Potency [3] | Potency [4] | Potency [5] | Potency [6] | Potency [7] | Potency [8] | Potency [9] | Potency [10] | Potency [11] | Potency [12] | Potency [13] | Potency [14] | Potency [15] | Potency [16] | Potency [17] | Potency [18] | Potency [19] | Potency [20]
NCc1cccnc1 | inactive | inactive | inactive | inactive | inactive | inactive | inactive | inactive | inactive | inactive | inactive | inactive | inactive | inactive | inactive |  |  |  |  | 
CC(C)c1ccc(CO)cc1 | inactive | inactive | inactive | inactive | inactive |  | inactive | inactive | inactive | inactive | 43.7 µM [inconclusive] (active) and inactive | 54.5 µM (active) and inactive | inactive | inactive | inactive | inactive |  |  |  | 
CCCCCc1cc(O)cc(O)c1 | inactive | inactive |  | inactive | inactive | inactive |  | inactive |  | inactive |  |  |  | inactive | inactive |  | inactive |  |  | 
CC(C)Oc1cc(-n2nc(C(C)(C)C)oc2=O)c(Cl)cc1Cl | 5.45 µM (active) | 6.11 µM (active) |  | 11 µM (active) | inactive |  | 67.6 µM (active) | inactive | 61.6 µM [inconclusive] (active) | inactive | inactive |  | 47.9 µM (active) | inactive | 60.3 µM (active) and 17.2 µM (active) | 43 µM (active) and 12.3 µM (active) | inactive | inactive | inactive | 38.6 µM (active)
Nn1cnnc1 | inactive | inactive |  | inactive | inactive | inactive | inactive | inactive | inactive | inactive | inactive | inactive | inactive | inactive | inactive |  | inactive |  |  | 
COP(=S)(OC)Oc1ccc([N+](=O)[O-])cc1 |  |  |  | inactive | inactive | inactive | inactive | inactive | inactive | inactive | inactive | 48.6 µM (active) and inactive | inactive | inactive | inactive |  | inactive |  |  | 
CC(C)N(C(=O)SCC(Cl)=C(Cl)Cl)C(C)C | 61.1 µM (active) | inactive and 54.5 µM (active) |  | inactive | inactive | 47.9 µM (active) | 53.8 µM (active) and 61.1 µM (active) | inactive |  | inactive |  |  |  | inactive |  |  | inactive |  |  | 
